# Test results as given in PubChem BioAssay (EPA / NIEHS).
# The source made the active and inactive calls. How the source made its calls: active means hit-call score of the fitted dose curve at least 0.9, where 1 is the maximum; inactive means score below 0.9.
# Assay: ATG_RORE_CIS: Attagene CIS-FACTORIAL HepG2 Assay for human RAR-related Orphan Receptor Element (RORE) (AID 2282959)
# Conditions: HepG2 Attagene cis-factorial RORE reporter, mRNA; actives raise or lower the signal
# Protocol: ATG_CIS is a cell-based, multiplexed-readout assay that uses HepG2, a human liver cell line, with measurements taken at 24 hours after chemical dosing in a 24-well plate.ATG_RORE_CIS is one of 52 assay component(s) measured or calculated from the ATG_CIS assay. It is designed to make measurements of mRNA induction, a form of inducible reporter, as detected with fluorescence intensity signals by Reverse transcription polymerase chain reaction (RT-PCR) and Capillary electrophoresis technology.Data from the assay component ATG_RORE_CIS was analyzed into 1 assay endpoint. This assay endpoint, ATG_RORE_CIS, was analyzed with bidirectional fitting relative to DMSO as the negative control and baseline of activity. Using a type of inducible reporter, measures of mRNA for gain or loss-of-signal activity can be used to understand the reporter gene at the transcription factor-level as they relate to the gene RORA and RORB and RORC. Furthermore, this assay endpoint can be referred to as a primary readout, because this assay has produced multiple assay endpoints where this one serves a reporter gene function. To generalize the intended target to other relatable targets, this assay endpoint is annotated to the nuclear receptor intended target family, where the subfamily is orphan.
# Human liver HepG2 cells are transiently transfected with multiple reporter transcription units (MRTUs) in 6-well plates using FuGene 6 reagent (Roche; 3 ml FuGene/1 mg DNA). The MRTU constructs are regulated by a cis-regulating element (promoter). […] A major difference between the CIS and TRANS system is that in CIS activities of endogenous TFs are measured, whereas the TRANS assay evaluates changes in activities of exogenous, chimeric NR-Gal4 proteins. […] At the end of 24 hour incubation, total RNA was isolated using TriZol reagent (Invitrogen). The isolated RNA is then reverse-transcribed using oligo(dT) primer and Mo-MLV reverse transcriptase (Invitrogen) with DNAse I (Ambion) treatment for 30 min. The one-tenth of the produced cDNA was amplified by PCR using Taq DNA polymerase (Invitrogen) and two reporter sequence-specific primers. The PCR products were fluorescently labeled by primer extension with 6-arboxyfluorescein (6-FAM) 5'-labeled reporter sequence-specific primer (2 min at 95 C, 20 s at 68 C and 10 min at 72 C) and these products were digested with 5U of HpaI (New England Biolabs) for 2h at 37 C. The fragments were purified using Qiaquick PCR columns (Qiagen), analyzed on an ABI 3130xL genetic analyzer (Applied Biosystems) with peak positions identified by using a set of X-rhodamine (ROX)-labeled MapMarker1000 molecular weight standards (BioVentures). The raw capillary electrophoresis data was processed using Attagraph software (Attagene).
SMILES,outcome,AC50
CNC(=O)Oc1ccc2c(c1)[C@]1(C)CCN(C)[C@@H]1N2C,inactive,
Cc1ccccc1C=O,inactive,
C=C[Si](OCC)(OCC)OCC,inactive,
Clc1nc(C(Cl)(Cl)Cl)c(Cl)c(Cl)c1Cl,inactive,
CN(C)CCCN,inactive,
CC(C)(Oc1ccc(CCNC(=O)c2ccc(Cl)cc2)cc1)C(=O)O,inactive,
CCCCOCCOCCSC#N,inactive,
CCC(=O)OCc1ccccc1,inactive,
O=C[C@@H](O)[C@H](O)[C@H](O)CO,inactive,
O=[N+]([O-])c1ccc(Nc2ccc(Nc3ccccc3)c(S(=O)(=O)O)c2)c([N+](=O)[O-])c1,,40.1 µM (active)
O=C(O)Cc1cccc2ccccc12,inactive,
O=c1[nH]nnc2ccccc12,inactive,
CC(=O)/C=C/C1=C(C)CCCC1(C)C,inactive,
CCc1c(C)cc(N)c(CC)c1N,inactive,
CC1(C)C(=O)N(Br)C(=O)N1Cl,inactive,
C=CC(=O)OCCOCCOCC,inactive,
COCCCOc1ccnc(CS(=O)c2nc3ccccc3[nH]2)c1C (stereo not given),inactive,
O=Nc1ccc(Nc2ccccc2)cc1,inactive,
Nc1ccc(F)c([N+](=O)[O-])c1,inactive,
O=C1O[C@@H]2[C@@H](O)[C@H](O)O[C@@H]2[C@H]1O,inactive,

SMILES,outcome,AC50
OCCOCCOCCOCCO,inactive,
Clc1ccc(Cl)c(Cl)c1Cl,inactive,
CO[Si](CCCn1c(=O)n(CCC[Si](OC)(OC)OC)c(=O)n(CCC[Si](OC)(OC)OC)c1=O)(OC)OC,inactive,
CC(=O)Nc1ccc(CC(=O)O)cc1,inactive,
O=C(O)CN(CCN(CC(=O)O)CC(=O)O)CCN(CC(=O)O)CC(=O)O,inactive,
O=C1c2ccccc2C(=O)N1SC1CCCCC1,inactive,
NC(=O)NC1NC(=O)NC1=O (stereo not given),inactive,
CCN(CC)CCOC(=O)c1ccc(N)cc1,inactive,
O=[N+]([O-])c1cc(C(F)(F)F)ccc1Cl,inactive,
C=CCOc1nc(OCC=C)nc(OCC=C)n1,inactive,
CCCC(=O)OCCC(C)CCC=C(C)C (stereo not given),inactive,
CCCC/C=C\CCCCCCCCCC=O,inactive,
Cc1ccc(C(=O)O)o1,inactive,
O=C(COc1ccc(Cl)cc1)N1CCN(Cc2ccc3c(c2)OCO3)CC1,inactive,
O=C(O)COCCN1CCN(C(c2ccccc2)c2ccc(Cl)cc2)CC1 (stereo not given),inactive,
O=[N+]([O-])c1ccc(C=Cc2ccc([N+](=O)[O-])cc2S(=O)(=O)O)c(S(=O)(=O)O)c1,inactive,
O=Cc1ccc(Cl)c([N+](=O)[O-])c1,inactive,
CC(C)=CCCC(C)=CCCC(C)=CCO,inactive,
CCCC1CCC(=O)O1 (stereo not given),inactive,
Cc1cc(C2(c3cc(C)c(O)cc3C)OS(=O)(=O)c3ccccc32)c(C)cc1O,inactive,
